In PubChem BioAssay AID2013 (Sanford-Burnham Center for Chemical Genomics, 2009):
In all, about 290,000 compounds went through this assay and about 370 (0.13%) were called active.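 The calls were made as follows: active = spots per cell inhibited over 60%, with over 100 cells counted and total cytoplasm intensity under 500,000; inconclusive = wells with under 100 cells, flagged as likely toxic; inactive = the rest.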 The entries come from a sample that favours actives as a whole. Measured potencies and affinities stand elsewhere.

The compounds below were run against G-protein coupled receptor 55 (Homo sapiens) (UniProt Q9Y2T6) (assay: GPR55 antagonists blocking LPI-driven arrestin recruitment, primary screen, imaging, U2OS, beta-arrestin-GFP, LPI agonist (AID 2013;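 also: U2OS cells stably carrying GPR55 and arrestin-GFP stimulated by 5 µM LPI near EC80; imaged beta-arrestin-GFP aggregate spots per cell after agonist stimulation; plate controls were LPI-stimulated DMSO wells for no effect and DMSO wells without LPI for full effect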)). Settings: U2OS GPR55 beta-arrestin-GFP translocation imaging, LPI antagonism; at 10 µM; hits give high values.
G-protein coupled receptor 55 (Homo sapiens), sequence (Q9Y2T6 whole entry, looked up): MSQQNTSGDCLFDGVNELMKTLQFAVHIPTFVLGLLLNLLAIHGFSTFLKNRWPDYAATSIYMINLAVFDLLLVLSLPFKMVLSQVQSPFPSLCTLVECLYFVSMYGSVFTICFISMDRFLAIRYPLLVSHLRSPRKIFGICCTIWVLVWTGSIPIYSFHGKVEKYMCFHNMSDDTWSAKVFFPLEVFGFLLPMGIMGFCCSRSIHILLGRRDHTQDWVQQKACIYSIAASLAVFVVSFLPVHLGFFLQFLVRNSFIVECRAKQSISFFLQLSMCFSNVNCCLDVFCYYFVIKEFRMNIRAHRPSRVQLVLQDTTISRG
In the case of `CCOC(=O)C1CCCN(C(=O)C2CCC(CNS(=O)(=O)c3ccc(NC(C)=O)cc3)CC2)C1` (stereo not drawn), the inhibition is reported as -10.7% (inactive). With `COc1cccc(N2CCN(c3ncnc4c3[nH]c3ccccc34)CC2C)c1` (stereo not drawn) the inhibition was 33% (inactive). `Cc1cccc(C)c1NC(=O)Cn1c(=O)c2cccn2c2ccccc21` was tested, and the inhibition was 3.5% (inactive). In the case of `Cc1cccn2c(=O)c3cc(C(=O)NCc4ccco4)c(=N)n(C4CCCCC4)c3nc12`, the inhibition is reported as 50% (inactive). For `COC(=O)c1cnc(SCC(=O)c2ccccc2)n1C`, the inhibition was 2% (inactive). `CCC(C)(C)n1nnnc1C(c1cccc(C#N)c1)N1CCN(c2cc(C)ccc2C)CC1` (stereo not drawn) was tested, and the inhibition was 2.5% (inactive). In the case of `O=C(CN1C(=O)S/C(=C\c2ccc(Cl)cc2)C1=O)NCCCn1ccnc1`, the inhibition is reported as -24.8% (inactive). `COc1cc(NC(=O)c2cnn3c(C(F)F)cc(C4CC4)nc23)c(OC)cc1Cl` was tested, and the inhibition was 14.7% (inactive). With `CC(c1nnc(SCC(=O)N2CC(=O)Nc3ccccc32)n1Cc1ccccc1)N(C)C` (stereo not drawn) the inhibition was -4.8% (inactive). In the case of `O=C(c1ccco1)N(CC1CCCO1)c1nc(-c2ccccc2)cs1` (stereo not drawn), the inhibition is reported as -1.7% (inactive). `N=C1C(c2nc(-c3ccc(Cl)cc3)cs2)=C(O)CN1CCCN1CCOCC1` was tested, and the inhibition was 14.9% (inactive). `CN(C(=O)c1ccccc1OCc1ccc(Cl)cc1)c1ccccc1` was tested, and the inhibition was 4.2% (inactive). For `COc1ccc(Cl)cc1-n1c(C)cc(C=O)c1C`, the inhibition was -3.7% (inactive). For `CC1=NOC(=O)/C1=C/c1ccc(-c2ccc(Cl)cc2)o1`, the inhibition was 7.3% (inactive). With `CCCCOc1ccccc1NC(=O)c1ccc(=O)[nH]c1` the inhibition was 2.2% (inactive). With `Cc1cc(C)c(C)c(Oc2ncnc(N)c2[N+](=O)[O-])c1` the inhibition was 0.6% (inactive). With `COC(=O)C1=C(C)N(CC2CC2)C(=NCc2cc(OC)c(OC)c(OC)c2)N[C@H]1c1ccccc1` the inhibition was -3% (inactive). With `CCOC(=O)c1cc(C#N)c(Oc2ccccc2OC)nc1-c1ccccc1` the inhibition was 18.2% (inactive). For `COc1ccccc1OCC(=O)NCc1nc(-c2ccccc2)no1`, the inhibition was 4.4% (inactive). `C/C(=C\c1ccccc1)C(=O)NCCCn1ccnc1` was tested, and the inhibition was 9.4% (inactive). For `COc1ccc2nc(NC(=O)CN(c3ccc(C)cc3)S(=O)(=O)c3c(C)nn(C)c3C)sc2c1`, the inhibition was 22.1% (inactive). In the case of `CCN(CC)CCN(C(=O)c1ccc2c(c1)OCCO2)c1nc2cc(C)cc(C)c2s1`, the inhibition is reported as 9.6% (inactive). In the case of `COc1ccccc1NS(=O)(=O)c1cccc(NC(=S)NCCN2CCOCC2)c1`, the inhibition is reported as 0.8% (inactive). With `COc1ccc(CCN2C(=O)c3[nH]nc(-c4ccccc4O)c3C2c2cccc(Cl)c2)cc1` (stereo not drawn) the inhibition was 4.8% (inactive). `O=C(COC(=O)c1cc(S(=O)(=O)N2CCc3ccccc3C2)ccc1Cl)NCc1ccco1` was tested, and the inhibition was 7.3% (inactive). In the case of `Cc1ccc2nc(N(CCCN(C)C)C(=O)CCc3ccccc3)sc2c1`, the inhibition is reported as 29.6% (inactive). In the case of `CCn1c(=N)c(C(=O)OC)cc2c(=O)n3ccccc3nc21`, the inhibition is reported as -3.4% (inactive). For `CC(C)(C)OC(=O)N1CCC(c2c(C(=O)NC3CC3)cnn2-c2ccc(Cl)cc2)CC1`, the inhibition was 4.1% (inactive). With `CN1CCN(CCCNC(=O)c2ccc(/C=C3\Sc4ccccc4N(Cc4ccc(F)cc4)C3=O)cc2)CC1` the inhibition was 6.1% (inactive). For `Cc1ccc(NS(=O)(=O)c2cc(C(=O)O)ccc2Cl)cc1`, the inhibition was 5.6% (inactive). `O=C(Cn1c(=O)c(=O)n(Cc2ccccc2)c2ccc(Cl)cc21)Nc1cccc(F)c1` was tested, and the inhibition was -4.5% (inactive). For `COc1ccc(C(OC(=O)c2ccco2)C(=O)NCc2ccco2)cc1` (stereo not drawn), the inhibition was 14.6% (inactive). In the case of `Cc1ccc(C(C)C)cc1S(=O)(=O)NCc1ccccn1`, the inhibition is reported as 8.4% (inactive). `CC(NC(=O)CCCCCNC(=O)N1CCn2c1nc1ccccc12)c1ccccc1` (stereo not drawn) was tested, and the inhibition was 2.2% (inactive). For `Cc1cc(C)cc(-c2nnc(SCC(=O)c3ccc4c(c3)OCCO4)o2)c1`, the inhibition was -7.3% (inactive). For `COc1ccc(C(=O)C2CCCN(C(=O)c3noc4c3CCCC4)C2)c(C)c1` (stereo not drawn), the inhibition was 15.3% (inactive). With `NS(=O)(=O)c1ccc(CCNC(=O)CSc2nc3ccsc3c(=O)n2CCCCCC(=O)O)cc1` the inhibition was 14.8% (inactive). With `Cc1c(N/C(=N/S(=O)(=O)c2ccc(Cl)cc2)c2ccccc2)c(=O)n(-c2ccccc2)n1C` the inhibition was -4.8% (inactive). In the case of `O=C1CSC(c2cccc(Cl)c2Cl)N1c1ccccn1` (stereo not drawn), the inhibition is reported as 13% (inactive). With `C=CCN1C=CC(=CC=C(C#N)C#N)C=C1` the inhibition was 67.9% (active). In the case of `CCOC(=O)c1c(NC(=O)c2ccncc2)sc(C)c1C`, the inhibition is reported as -0.7% (inactive). For `CC1CN(S(=O)(=O)c2ccc(NC(=O)CCN3C(=O)c4ccccc4C3=O)cc2)CC(C)O1` (stereo not drawn), the inhibition was 4.4% (inactive). With `COc1ccc(C2c3c(-c4ccccc4O)n[nH]c3C(=O)N2CCc2ccc(OC)c(OC)c2)cc1` (stereo not drawn) the inhibition was 9.9% (inactive). In the case of `CNC(=S)N(CCc1c(C)[nH]c2ccc(Cl)cc12)Cc1cccs1`, the inhibition is reported as 79.7% (active). `[N-]=[N+]=N[C@@H](CCN1CC[C@H](NC(=O)OCc2ccccc2)CCC1=O)c1ccccc1` was tested, and the inhibition was 6.9% (inactive). For `O=C(NC(=S)Nc1ccc(Cl)c(C(=O)O)c1)c1cccc(COc2ccccc2)c1`, the inhibition was 3.5% (inactive). In the case of `COc1ccc2cc(C(=O)N/N=C/c3sc4ccccc4c3O)ccc2c1`, the inhibition is reported as 4.9% (inactive). With `Cc1cc(C)nc(NS(=O)(=O)c2ccc(NC(=O)C3CC3)cc2)n1` the inhibition was 0% (inactive). `CCOC(=O)C1C(C(=O)OCC)C1(c1ccccc1)c1ccccc1` (stereo not drawn) was tested, and the inhibition was 94.1% (active). In the case of `COCCNc1c2c(nc3c(-c4ccccc4)c(C)nn13)CCC2`, the inhibition is reported as -0.5% (inactive). In the case of `Cc1cccn2c(=O)c3cc(C(=O)NC4CCCC4)c(=N)n(C4CCCCC4)c3nc12`, the inhibition is reported as 19.8% (inactive). In the case of `O=C(Nc1nc(-c2ccc(F)c(F)c2)cs1)c1ccc(OCC2CCCO2)cc1` (stereo not drawn), the inhibition is reported as -5.3% (inactive). With `COC(=O)c1ccccc1SCc1csc(C)n1` the inhibition was 5.7% (inactive). In the case of `O=c1c(-c2ccc(Cl)cc2)coc2c(CN3CCOCC3)c(O)ccc12`, the inhibition is reported as -5.8% (inactive). With `CCOc1ccccc1NC(=O)NCCc1c[nH]c2ccccc12` the inhibition was 5.7% (inactive). With `CCOCCc1nn2c(=O)cc(CSCC(=O)Nc3ccc(OC)cc3)nc2s1` the inhibition was 16.4% (inactive). With `CC(C)(C)c1ccc(C(=O)Nc2ccc(O)c3c(=O)cc(-c4ccccc4Cl)oc23)cc1` the inhibition was 18.3% (inactive). With `CC(C)(C)n1nnnc1C(c1cccs1)N(Cc1cccnc1)CC1CCCO1` (stereo not drawn) the inhibition was 4.3% (inactive). With `CCOC(=O)N1CCN(C(=O)C2CCC(CNS(=O)(=O)c3ccccc3)CC2)CC1` (stereo not drawn) the inhibition was 14.3% (inactive). For `Cc1ccccc1N1CCN(C(=O)C2CCC(=O)N(C3CCCC3)C2)CC1` (stereo not drawn), the inhibition was 5.6% (inactive). `CC(NC(=O)C12CC3CC(CC(C3)C1)C2)c1ccc2c(c1)OCCO2` (stereo not drawn) was tested, and the inhibition was 3% (inactive). For `O=C(NC12CC3CC(CC(C3)C1)C2)c1ccc(Br)o1`, the inhibition was 13% (inactive). For `N=c1n(CC(=O)c2ccc([N+](=O)[O-])cc2)c2ccccc2n1Cc1ccc(Cl)cc1`, the inhibition was 65.4% (active). For `CCCN1C(=O)/C(=C/C=C2\N(CC)c3ccccc3C2(C)C)SC1=S`, the inhibition was -9% (inactive). For `O=C(O)CNS(=O)(=O)c1ccc2c(c1)C(=O)c1cc(S(=O)(=O)NCC(=O)O)ccc1-2`, the inhibition was -7.8% (inactive). In the case of `CCCCN(C(=O)CCCc1nc2ccccc2c(=O)[nH]1)c1c(N)n(CCCC)c(=O)[nH]c1=O`, the inhibition is reported as 21.5% (inactive). `Cc1ccccc1NC1=C/C(=N\S(=O)(=O)c2cccs2)c2ccccc2C1=O` was tested, and the inhibition was -11.4% (inactive). In the case of `C1CCC(C23CC4CC(CC(C4)C2)C3)NC1` (stereo not drawn), the inhibition is reported as -4.6% (inactive). `Cc1cc(-c2ccccc2)c2c(=O)n(-c3ccccc3)[nH]c2n1` was tested, and the inhibition was -8.8% (inactive). With `Cc1cc(C)c(NC(=O)c2ccccc2C(=O)c2ccccc2)c(C)c1` the inhibition was 10.3% (inactive). In the case of `CC(C(=O)NCc1cccs1)N1C(=O)c2ccccc2C1=O` (stereo not drawn), the inhibition is reported as 17.5% (inactive). `CC(=O)Nc1ccc(S(=O)(=O)NC(CC(=O)NCCc2ccccc2)C(C)C)cc1` (stereo not drawn) was tested, and the inhibition was 12.5% (inactive). For `CCN1CC2=C(OC(N)=C(C#N)C2c2ccccc2)/C(=C\c2ccccc2)C1` (stereo not drawn), the inhibition was 3.6% (inactive). With `C[C@H](NC(=O)c1[nH]cnc1C(=O)Nc1ccc(CNC(=O)OC(C)(C)C)cc1)C(=O)OCc1ccccc1` the inhibition was 1.5% (inactive). In the case of `CCCCCCCCOC(=O)CCc1c(C)[nH]c(=S)[nH]c1=O`, the inhibition is reported as -16.9% (inactive). For `COC(=O)c1c(-c2ccccc2)csc1N`, the inhibition was 1.1% (inactive). `O=C(N/N=C\c1ccncc1)c1ccc(Br)s1` was tested, and the inhibition was -6.3% (inactive). With `CC1(c2cc([N+](=O)[O-])cc([N+](=O)[O-])c2)CC(C)(C)N(C(=O)c2ccccc2)c2ccccc21` (stereo not drawn) the inhibition was -0.2% (inactive). `c1ccc(CN2CCC(Nc3nc(-c4cccnc4)nc4ccccc34)CC2)cc1` was tested, and the inhibition was 21.2% (inactive). With `C=CCCc1ccc(C#N)c(SCc2c(C(=O)OCC)c3cc(OC(C)=O)c(Br)cc3n2C)n1` the inhibition was -23.2% (inactive). For `CC(C)N(C(=O)CSc1nc2ccccc2n1Cc1ccccc1)C(C)C`, the inhibition was 2% (inactive). With `CNC(=S)NN(c1ccccc1)c1ccccc1` the inhibition was 5.4% (inactive). With `COc1ccc(CN2C(=O)/C(=C/c3ccc(-c4ccc(Cl)c(C(=O)O)c4)o3)SC2=S)cc1` the inhibition was 34.2% (inactive). `Cc1cc(N)n2nc(C)c(-c3ccccc3)c2n1` was tested, and the inhibition was -2.4% (inactive). For `COc1ccc(C2(C(=O)N3CCC(n4nc(-c5ccccc5)oc4=O)CC3)CC2)cc1`, the inhibition was 7.7% (inactive). With `CCN(CC)c1ccc(/C=N/n2c(C)nc3ccccc3c2=O)cc1` the inhibition was -7.1% (inactive). `COCCNC(=O)c1ccccc1NC(=O)CN(c1ccc2c(c1)OCO2)S(C)(=O)=O` was tested, and the inhibition was 6.3% (inactive). For `COC(=O)C1=CN(C(C)C)C=C(C(=O)OC)C1c1cc(Br)c(OC)c(OC)c1`, the inhibition was 0.5% (inactive). For `O=C(CC12CC3CC(CC(C3)C1)C2)Nc1ccc(C(=O)O)cc1`, the inhibition was -2.4% (inactive). For `CCOC(=O)c1c(C)oc2ccc(O)cc12`, the inhibition was 3.1% (inactive). In the case of `COc1ccc(C)cc1NS(=O)(=O)c1cn(C)nc1C`, the inhibition is reported as 3.9% (inactive). For `CCCCC(NC(C)=O)c1nc2ccccc2n1CCCC` (stereo not drawn), the inhibition was 7.3% (inactive). In the case of `O=C(CSC1=NCCS1)Nc1cccc(F)c1`, the inhibition is reported as -2.2% (inactive). With `O=C(Nc1ccccc1N1CCOCC1)c1cccc(NS(=O)(=O)c2ccc(F)c(F)c2)c1` the inhibition was 2.6% (inactive). In the case of `Cc1ccccc1-n1cc(CNC(=O)CCc2nnc(CCc3ccccc3)o2)cn1`, the inhibition is reported as 9.1% (inactive). With `Cc1ccc(C)c(NC(=O)NNC(=O)CCc2ccccc2)c1` the inhibition was 11% (inactive). `O=S(=O)(NCC1CCN(c2ccc(S(=O)(=O)N3CCOCC3)cc2)CC1)c1ccccc1` was tested, and the inhibition was 0.7% (inactive). `Cc1ccc(C)c(NC(=O)CN(C)C(=O)/C=C/c2ccco2)c1` was tested, and the inhibition was -6.6% (inactive).
